VDR inhibitor: Inhibitors of the vitamin D receptor (VDR): qHTS | Vitamin D3 receptor (Homo sapiens), P11473 | VDR-SRC2-3 peptide fluorescence polarization, 2 h | Potency, µM, without a hit: max response, negative = inhibition, most hits filed as inhibitors | 400,000 compounds, 0.93% hits | AID 504847, 2011; further: on the % scale 0 is the no-effect control and ±100 the full control effect
Target sequence (P11473 whole entry, looked up): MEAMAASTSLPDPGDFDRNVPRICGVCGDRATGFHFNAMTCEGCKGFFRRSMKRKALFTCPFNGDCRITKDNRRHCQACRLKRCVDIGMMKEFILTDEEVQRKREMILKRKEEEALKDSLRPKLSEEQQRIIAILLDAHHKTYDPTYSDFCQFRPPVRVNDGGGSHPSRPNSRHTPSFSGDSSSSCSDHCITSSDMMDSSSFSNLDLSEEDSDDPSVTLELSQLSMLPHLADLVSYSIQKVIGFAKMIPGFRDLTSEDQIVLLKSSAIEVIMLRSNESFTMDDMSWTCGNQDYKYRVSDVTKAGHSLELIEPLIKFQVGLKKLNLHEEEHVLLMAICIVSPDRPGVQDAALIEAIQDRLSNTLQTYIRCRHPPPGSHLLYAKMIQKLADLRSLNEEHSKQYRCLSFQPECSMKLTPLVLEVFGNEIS
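Compounds are added to VDR with labelled SRC2-3 coactivator peptide and held 2 h at room temperature. Inhibition of the VDR–peptide interaction is then read as a change in fluorescence polarization.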
12-LOX inh: Primary qHTS assay for inhibitors of human arachidonate 12S-lipoxygenase (ALOX12): Round 2; Potency, µM (top dose mostly 108 µM), inactives show top-dose activity change, negative = inhibition, usual class: inhibitors; AID 1671190, 2021; purified 12hLO, xylenol orange hydroperoxide absorbance; 580,000 compounds, 1.1% hits; Polyunsaturated fatty acid lipoxygenase ALOX12 (Homo sapiens), P18054; further: on the % scale 0 is the no-effect control and ±100 the full control effect
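Purified human 12hLO at 150 nM in 25 mM Hepes, 0.01% Triton X-100, pH 7.0, preincubated 15 min at room temperature with compound. Reaction started with 40 uM arachidonic acid, 30 min at room temperature. Hydroperoxide measured by Fe-xylenol orange, 573/405 nm absorbance ratio.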
GRP78 ERSR act: qHTS for Inducers of the Endoplasmic Reticulum Stress Response (ERSR) in Human Glioma: qHTS. 420,000 compounds, 0.02% hits. U87-MG GRP78 promoter luciferase reporter, 16 h. Potency, µM, for inactives: top-dose activation, actives largely listed as activators; further: series mostly up to about 76 µM; % of control where 0% means no effect; nearly all actives have a fitted effect of over 35% in size
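Stably transfected U87-MG glioma cells carrying a GRP78-based luciferase sensor; 16 h compound incubation. Luminescence end-point read 10 min after Bright-Glo addition at room temperature.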
Sfp inh: qHTS Assay for Inhibitors of Bacillus subtilis Sfp phosphopantetheinyl transferase (PPTase); 4'-phosphopantetheinyl transferase ffp (Bacillus subtilis), Q9F4F7; Biochemical Sfp PPTase activity, qHTS; Potency, µM, for the others: largest response in the series, negative = inhibition, most hits filed as inhibitors; 310,000 compounds, 3.5% hits; AID 1490, 2009;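 further: the enzyme is Sfp with the accession as filed and its product quenches rhodamine fluorescence; 0% = enzyme reaction without inhibitor and -100% = no enzyme wells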
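Reaction rates are the 30-min fluorescence difference (ex 525, em 598 nm) in wells containing 15 nM Sfp, 5 uM rhodamine-CoA and 12.5 uM BHQ-2-YbbR at pH 7.6 with 10 mM MgCl2.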
G9a inh: qHTS Assay for Inhibitors of Histone Lysine Methyltransferase G9a; Histone-lysine N-methyltransferase EHMT2 (Homo sapiens), Q96KQ7; G9a H3K9 monomethylation, AlphaScreen, 2 h; Potency, µM (series often up to 102 µM), inactives show top-dose activity, negative = inhibition, most hits filed as inhibitors; 350,000 compounds, 8.8% hits; AID 504332, 2011; further: on the % scale 0 is the no-effect control and ±100 the full control effect; nearly all actives have a fitted effect of over 75% in size
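Readings reflect AlphaScreen signal from monomethyl-H3K9 antibody detection. HMT at 20 nM; substrate b-H3K9 500 nM; cofactor SAM 20 uM; 2 h RT reaction; compounds tested as titrations in qHTS with 15 min preincubation.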
Active calls of the source: *; ! = a repeat was not active; [ ] = another dose, or the depositor's remark. Shown is part of a subset that was picked to be rich in hits. The call rests on the fitted dose curve; in most records, active means well fitted curve in the direction sought with a large enough effect; inconclusive means small, poorly fitted or top-dose-only effect, or another doubt; inactive means no such curve, though single readings can be large; an effect the other way counts as inactive or inconclusive. Potency means the concentration at half of the fitted maximal effect.

What do the screens show for `O=C(c1cccs1)C1CCCN(Cc2cc3n(n2)CCNC3)C1` (stereo not drawn)?
12-LOX inh: 42%

How did COc1ccc(C(Nc2ccccc2)P(=O)(Oc2ccccc2)Oc2ccccc2)cc1 (stereo not drawn) do in these assays?
VDR inhibitor: 4%; 12-LOX inh: -20%; GRP78 ERSR act: -6%; Sfp inh: inconclusive; G9a inh: inconclusive

Results for Cn1c(=O)oc2cc(S(=O)(=O)N3CCC(C(=O)N4CC=C(c5ccccc5)CC4)CC3)ccc21 ?
VDR inhibitor: -11%; 12-LOX inh: 0%; GRP78 ERSR act: -2%; Sfp inh: 5%; G9a inh: 50µM*

What do the screens show for `NC(=O)C1CCN(/C=C2\C(=O)NC(=O)N(Cc3ccco3)C2=O)CC1`?
VDR inhibitor: 0%; 12-LOX inh: -9%; GRP78 ERSR act: -2%; Sfp inh: inconclusive; G9a inh: inconclusive

What do the screens show for `Nc1ccc2cc(Br)ccc2c1`?
VDR inhibitor: -3%; 12-LOX inh: inconclusive; GRP78 ERSR act: 3%; Sfp inh: -15%; G9a inh: 50µM*

Results for O=S1(=O)NC2(CCN(Cc3ccc(Cl)s3)C2)COc2ccncc21 (stereo not drawn) ?
12-LOX inh: 3%[6.33 µM]

How did C/C1=C\[C@@H](C)C/C=C/[C@H]2[C@@H]3O[C@]3(C)[C@@H](C)[C@H]3[C@H](Cc4c[nH]c5ccccc45)NC(=O)[C@]32C(=O)/C=C/C(=O)[C@@H]1O do in these assays?
VDR inhibitor: inconclusive; GRP78 ERSR act: -11%; Sfp inh: 13µM*; G9a inh: -21%[59 µM]

How did CCn1c(P(C)(=O)O)nc2ccccc21 do in these assays?
VDR inhibitor: inconclusive; 12-LOX inh: -5%; GRP78 ERSR act: -5%; Sfp inh: -13%; G9a inh: 4%[59 µM]

How did Cc1cc(/C=C2\C(=O)NC(=O)N(c3ccc(Cl)cc3)C2=O)c(C)n1-c1cccc(C(=O)O)c1 do in these assays?
VDR inhibitor: 8%; 12-LOX inh: inconclusive; GRP78 ERSR act: 1%; Sfp inh: -9%; G9a inh: -6%[2.33 µM]

How did NC(Cc1ccccc1)c1cc2ccccc2[nH]1 (stereo not drawn) do in these assays?
12-LOX inh: -1%

How did S=c1nc(-c2ccccc2)n(-c2ccccc2)[nH]1 do in these assays?
VDR inhibitor: -2%; 12-LOX inh: 45µM*; GRP78 ERSR act: 1%; Sfp inh: 2%; G9a inh: 2.8µM*

What do the screens show for `COC[C@H]1CCCN1C[C@H]1CN2CC[C@H]1C[C@@H]2CNC(=O)Nc1ccsc1`?
12-LOX inh: -10%[176 µM]

What do the screens show for `Cc1ccc(N2C(=O)NC(=O)/C(=C/c3cnc(-c4ccccc4)nc3)C2=O)cc1C`?
VDR inhibitor: 32µM*; 12-LOX inh: inconclusive; GRP78 ERSR act: -7%; Sfp inh: inconclusive; G9a inh: 10µM*

Results for COc1cc2c(cc1OCc1ccccc1)N([S+](=O)([O-])c1cccc(C)c1)CC21CCN(C)CC1 ?
12-LOX inh: -5%

Results for CN1C(=O)N(C)C(=O)C2(Cc3c(nc4ccccn4c3=O)N3CCC(Cc4ccccc4)CC32)C1=O (stereo not drawn) ?
Sfp inh: -1%; G9a inh: -21%

Results for O=C(c1ccncc1)N1CC2CCC(C1)N2Cc1cccc(Cl)c1 ?
12-LOX inh: 4%[6.33 µM]

How did O=C(N/N=C/c1c(O)n(Cc2ccc(F)cc2)c(=O)[nH]c1=O)c1ccccc1O do in these assays?
VDR inhibitor: -13%; 12-LOX inh: inconclusive; GRP78 ERSR act: -3%; Sfp inh: -1%; G9a inh: 45µM*

How did CCOc1cc(OP(=S)(OC)OC)nc(CC)n1 do in these assays?
VDR inhibitor: 22µM*; GRP78 ERSR act: -1%; Sfp inh: inconclusive

How did O=C(c1ccc(F)cc1)N1C[C@@H]2C[C@H](C1)c1ccc(-c3cncnc3)c(=O)n1C2 do in these assays?
12-LOX inh: 0%[176 µM]
